Common to all, as to test: NCI-60 one-dose screen, 48 h (100 = growth as untreated, 0 = no growth, -100 = all killed)
One assay relates to HCT-15 colon. Conditions: 10 µM unless noted.
Another assay deals with HT29 colon. Conditions: 10 µM unless noted.
The next assay concerns SNB-75 CNS. The note with it: 10 µM unless noted.
A further assay relates to SNB-19 CNS. The note with it: 10 µM unless noted.
In the next assay the test system is U251 CNS. The note with it: 10 µM unless noted.
The next assay deals with PC-3 prostate. Conditions: 10 µM unless noted.
In another assay the test system is SK-MEL-5 melanoma. The note with it: 10 µM unless noted.
The subject of the next assay is UACC-62 melanoma. The note with it: 10 µM unless noted.
In the next assay the test system is LOX IMVI melanoma. Conditions: 10 µM.
In another assay the test system is SK-MEL-28 melanoma. The note with it: 10 µM unless noted.
For a further assay, the system named is SK-MEL-2 melanoma. The note with it: 10 µM unless noted.
For the next assay, the system named is EKVX NSCLC. The note with it: 10 µM unless noted.
The test system of another assay is SN12C renal. Conditions: 10 µM unless noted.
The subject of the next assay is TK-10 renal. Conditions: 10 µM unless noted.
A further assay relates to ACHN renal. Conditions: 10 µM unless noted.
In another assay the test system is CAKI-1 renal. Conditions: 10 µM unless noted.
The subject of a further assay is A498 renal. The note with it: 10 µM unless noted.
The next assay deals with CCRF-CEM leukemia. Conditions: 10 µM unless noted.
The subject of another assay is MOLT-4 leukemia. The note with it: 10 µM unless noted.
The subject of the next assay is UO-31 renal. The note with it: 10 µM unless noted.

About 83,000 compounds went through this panel and 20% of them were active in at least one assay; those are over-represented in the sample as a whole.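 Each cell line was grown in a 96-well plate and treated with one concentration of compound for 48 hours. Values below 10 were considered active.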 Unmarked numbers belong to inactive results. Active and inactive are the calls of the source.

`CCCCCC[C@@H](O)C/C=C\CCCCCCCC(=O)OCCOC`: the growth in the assay with HCT-15 colon is 103%; in the assay on HT29 colon, 101%; in the assay on SNB-75 CNS, 90%; with SNB-19 CNS, 97.8%; with U251 CNS it was 105%; in the assay on PC-3 prostate, 90.4%. Further, the growth in the assay with SK-MEL-5 melanoma was 96.2%; in the assay on UACC-62 melanoma, 90.6%; in the assay with LOX IMVI melanoma, 86%; in the assay with SK-MEL-28 melanoma, 105%; in the assay with SK-MEL-2 melanoma it was 97.6%; in the assay with EKVX NSCLC it was 79.1%. Also, the growth with SN12C renal is 98.3%; with TK-10 renal, 99.1%; with ACHN renal it was 100%; with CAKI-1 renal it was 103%; in the assay with A498 renal, 107%; with CCRF-CEM leukemia it was 94.3%. The growth in the assay on MOLT-4 leukemia is 122%.
For the molecule `O=C(C[P+](c1ccccc1)(c1ccccc1)c1ccccc1)c1ccccc1`, the growth with HCT-15 colon was 97.5%; with HT29 colon, 87.4%; in the assay on SNB-75 CNS, 83.6%; in the assay with SNB-19 CNS, 94.4%; in the assay on U251 CNS, 96.7%; with PC-3 prostate it was 74.7%. Moreover, the growth with SK-MEL-5 melanoma was 104%; in the assay with UACC-62 melanoma, 79.5%; in the assay on LOX IMVI melanoma, 70.6%; in the assay on SK-MEL-28 melanoma it was 109%; with EKVX NSCLC, 88.5%; with SN12C renal, 87.9%. For the same molecule, the growth in the assay on UO-31 renal is 71.8%; in the assay on TK-10 renal, 94.4%; in the assay with ACHN renal it was 94.3%; with CAKI-1 renal, 84.5%; in the assay with A498 renal, 79.8%; in the assay with CCRF-CEM leukemia, 90.5%. For the same molecule, in the assay on MOLT-4 leukemia, the growth was 92.3%.
Turning to `Cc1c(O)ccc(SC#N)c1C`, the growth in the assay on HCT-15 colon is 96.9%; in the assay on HT29 colon, 112%; in the assay on SNB-75 CNS, 95.3%; in the assay on SNB-19 CNS, 96.5%; in the assay with U251 CNS, 101%; with PC-3 prostate, 86.1%. The growth in the assay on SK-MEL-5 melanoma is 106%; in the assay on UACC-62 melanoma, 94.6%; with LOX IMVI melanoma it was 101%; in the assay on SK-MEL-28 melanoma it was 99.5%; with SK-MEL-2 melanoma, 103%; in the assay on EKVX NSCLC, 121%. Further, the growth in the assay with SN12C renal is 95.3%; in the assay on ACHN renal it was 103%; with CAKI-1 renal, 98.5%; with A498 renal, 127%; in the assay with CCRF-CEM leukemia, 30.7%; in the assay with MOLT-4 leukemia, 97.5%.
Regarding `OC(c1cc(C23CC4CC(CC(C4)C2)C3)nc2c(Cl)cc(Cl)cc12)C1CCCCN1` (configuration not stated), the growth in the assay on HCT-15 colon is -65.7% (active); with HT29 colon, -89.8% (active); with SNB-75 CNS, -82% (active); in the assay with SNB-19 CNS, -58.4% (active); in the assay with U251 CNS it was -88.5% (active); in the assay on PC-3 prostate, -84.5% (active). Besides, the growth is 9.05% (active) in the assay on SK-MEL-5 melanoma; -44.1% (active) with UACC-62 melanoma; -51.2% (active) in the assay on LOX IMVI melanoma; -79.8% (active) with SK-MEL-28 melanoma; -33.6% (active) in the assay with EKVX NSCLC; -61.4% (active) with SN12C renal. The growth with UO-31 renal is -83.3% (active); in the assay on TK-10 renal, -88.1% (active); with ACHN renal, -70.1% (active); in the assay with CAKI-1 renal, -54.5% (active); in the assay with A498 renal, -1.09% (active); in the assay on CCRF-CEM leukemia, -45.3% (active). Further, in the assay on MOLT-4 leukemia, the growth is -53.2% (active).
`CC(C)c1ccc(C(=O)OC2CCCC2)cc1`: the growth was 95.3% in the assay on HCT-15 colon; 113% with HT29 colon; 90.4% with SNB-75 CNS; 102% with SNB-19 CNS; 109% in the assay with U251 CNS; 89.9% in the assay on PC-3 prostate. Besides, the growth in the assay with SK-MEL-5 melanoma was 98.7%; in the assay with UACC-62 melanoma it was 97.7%; in the assay with LOX IMVI melanoma, 95%; in the assay on SK-MEL-28 melanoma, 108%; in the assay on EKVX NSCLC, 92.6%; in the assay with SN12C renal, 97.5%. The growth is 99.6% in the assay on UO-31 renal; 99.5% in the assay with ACHN renal; 98.8% in the assay with CAKI-1 renal; 117% in the assay on A498 renal; 89.8% in the assay on CCRF-CEM leukemia; 110% in the assay on MOLT-4 leukemia.
On to `CC(O)C(O)C(O)C(O)C(O)C(=O)NNc1ccccc1` (configuration not stated), for which the growth in the assay on HCT-15 colon is 78.6%; in the assay on HT29 colon, 104%; in the assay on SNB-75 CNS, 82.6%; with SNB-19 CNS, 97.1%; with U251 CNS, 97.6%; in the assay on PC-3 prostate, 86.3%. Also, the growth with SK-MEL-5 melanoma is 107%; in the assay with UACC-62 melanoma, 30.5%; with LOX IMVI melanoma, 48.1%; in the assay on SK-MEL-28 melanoma, 103%; with SK-MEL-2 melanoma it was 106%; in the assay with SN12C renal, 90.5%. Besides, the growth with UO-31 renal is 70.6%; in the assay with TK-10 renal it was 110%; in the assay with ACHN renal, 67%; in the assay with CAKI-1 renal, 77.1%; in the assay with A498 renal, 69.7%; with CCRF-CEM leukemia, 59.6%. Besides, the growth with MOLT-4 leukemia is 101%.
As for `CCOC(=O)NC(/C=C/c1ccccc1)NC(=O)OCC`, the growth is 105% in the assay on HCT-15 colon; 101% in the assay with HT29 colon; 96.6% with SNB-75 CNS; 98.4% in the assay with SNB-19 CNS; 94.5% in the assay with U251 CNS; 96.9% with PC-3 prostate. Besides, the growth in the assay on SK-MEL-5 melanoma was 106%; with UACC-62 melanoma it was 97.7%; in the assay with LOX IMVI melanoma, 99.8%; in the assay with SK-MEL-28 melanoma, 105%; with SK-MEL-2 melanoma it was 104%; in the assay with SN12C renal, 99%. Further, the growth in the assay on UO-31 renal was 91.2%; in the assay on ACHN renal, 109%; in the assay on CAKI-1 renal, 94.5%; with A498 renal it was 89.3%; in the assay on CCRF-CEM leukemia, 98.4%; in the assay with MOLT-4 leukemia, 98.7%.
For the molecule `CCCCCCCCCCCCCCCCSC(=NCC)NCC`, the growth was -36% (active) in the assay on HCT-15 colon; -61.4% (active) with HT29 colon; 53.3% in the assay on SNB-75 CNS; 55.3% with SNB-19 CNS; 4.98% (active) in the assay with U251 CNS; -42% (active) in the assay with PC-3 prostate. The growth with SK-MEL-5 melanoma was -38% (active); in the assay with UACC-62 melanoma, -8.15% (active); in the assay on LOX IMVI melanoma, -91.1% (active); in the assay on SK-MEL-28 melanoma it was 43%; with SK-MEL-2 melanoma, -21.6% (active); in the assay with SN12C renal, 18.6%. For the same molecule, the growth with UO-31 renal is -13.2% (active); with TK-10 renal it was 50.7%; with ACHN renal it was -21.6% (active); in the assay with CAKI-1 renal it was -25.9% (active); in the assay on A498 renal, 67.4%; in the assay with CCRF-CEM leukemia, -48.9% (active). In addition, the growth in the assay on MOLT-4 leukemia was -47.7% (active).
With `CC1CC(C)(C)OB(OC(C)CC(C)(C)OB2OC(C)CC(C)(C)O2)O1` (configuration not stated), the growth in the assay with HCT-15 colon was 104%; in the assay with HT29 colon, 99.2%; in the assay with SNB-75 CNS, 115%; in the assay on SNB-19 CNS, 104%; in the assay on U251 CNS, 94.2%; in the assay with PC-3 prostate, 97.5%. Moreover, the growth in the assay on SK-MEL-5 melanoma was 101%; with UACC-62 melanoma it was 106%; in the assay on LOX IMVI melanoma, 93.7%; in the assay with SK-MEL-28 melanoma, 104%; with SN12C renal, 101%; in the assay on UO-31 renal, 90.9%. In addition, the growth is 93.6% in the assay with TK-10 renal; 108% with ACHN renal; 105% in the assay with CAKI-1 renal; 118% with A498 renal; 104% with CCRF-CEM leukemia; 99.2% in the assay on MOLT-4 leukemia.

For the origin of these results see PubChem BioAssay (NCI).
